Laboratory results published in PubChem BioAssay (Tox21).
Values joined by “and” are separate entries in the source; they are usually repeats but may differ in a detail not shown here. Equal values may be shown once. Inconclusive results are not listed. More than one record can exist for a structure, and the calls need not agree. Active and inactive are the calls of the source. Calls follow the shape of the full dose curve.

Experiment: qHTS assay for small molecule agonists of the antioxidant response element (ARE) signaling pathway - cell viability counter screen (AID 743203); also: nearly all actives have a fitted effect of over 55% in size
Details: ARE-bla HepG2 viability, CellTiter-Glo luminescence, 16 h; series mostly up to 73.3 µM; viability change, negative = cytotoxic: at the top concentration
Text: National Center for Advancing Translational Sciences [NCATS]
NIH Chemical Genomics Center [NCGC]
U.S. Environmental Protection Agency [EPA]
National Institutes of Environmental Health Sciences [NIEHS]
National Toxicology Program [NTP]
U.S. Food and Drug Administration [FDA]
Oxidative stress has been implicated in the pathogenesis of a variety of diseases ranging from cancer to neurodegeneration. The antioxidant response element (ARE) signaling pathway plays an important role in the amelioration of oxidative stress. The CellSensor ARE-bla HepG2 cell line (Invitrogen) can be used for analyzing the Nrf2/antioxidant response signaling pathway. Nrf2 (NF-E2-related factor 2) and Nrf1 are transcription factors that bind to AREs and activate these genes. The CellSensor ARE-bla Hep G2 cell line contains a beta-lactamase reporter gene under control of the Antioxidant Response Element (ARE) stably integrated into HepG2 cells. The activation of the report gene under culture conditions can be detected by fluorescence intensity. This cell line has been used to screen the Tox21 10K compound library to identify agonists that induce oxidative stress. The cytotoxicity of the Tox21 compound library against the ARE-bla cell line was tested in parallel by measuring the cell viability using CellTiter-Glo assay (Promega, Madison, WI) in the same wells.
Tox21 Assay Protocol Summary:
ARE-bla HepG2 cells were dispensed at 2,000 cells/5 ul/well in 1536-well white wall/solid bottom plates using a Multidrop Combi (ThermoFisher Scientific, Waltham, MA) dispenser. After the assay plates were incubated at 37C/5% CO2 for 5 hrs, 23 nL of compounds dissolved in DMSO, positive controls or DMSO only was transferred to the assay plate by a pintool work station (Kalypsys, San Diego, CA). The plates were incubated at 37C/5% CO2 for 16 hrs, followed by addition of 4 ul/well of CellTiter-Glo reagent into the assay plates using a Flying Reagent Dispenser (Aurora Discovery, San Diego, CA). After 30 min incubation at room temperature, the luminescence intensity in the assay plates was measured using a ViewLux (PerkinElmer, Shelton, CT) plate reader.
% is scaled to controls: 0 for no effect and ±100 for the full control effect; potency is read from the fitted curve at half-maximal effect.

SMILES	viability change, negative = cytotoxic	Potency
N#CNC#N	3.75% [at 94.8 µM] (inactive)	
CCN(CC)C(=S)[S-].CCN(CC)C(=S)[S-].[Zn+2]		3.82 µM (active)
Oc1ccc(C(c2ccc(O)cc2)(C(F)(F)F)C(F)(F)F)cc1		inactive and 43.3 µM (active)
COC12CC[C@@]3(C[C@@H]1C(C)(O)C(C)(C)C)[C@H]1Cc4ccc(O)c5c4[C@@]3(CCN1CC1CC1)[C@H]2O5 (stereo not given in full)		68.1 µM (active)
C[C@@H]1CC[C@@]2(OC1)O[C@H]1[C@@H](O)[C@H]3[C@@H]4CC[C@H]5C[C@@H](O[C@@H]6O[C@H](CO)[C@H](O[C@@H]7O[C@H](CO)[C@@H](O)[C@H](O[C@@H]8OC[C@@H](O)[C@H](O)[C@H]8O)[C@H]7O[C@@H]7O[C@H](CO)[C@@H](O)[C@H](O[C@@H]8O[C@H](CO)[C@@H](O)[C@H](O)[C@H]8O)[C@H]7O)[C@H](O)[C@H]6O)[C@H](O)C[C@]5(C)[C@H]4CC[C@]3(C)[C@H]1[C@@H]2C		20.5 µM (active)
CCCOCC(=Nc1ccc(Cl)cc1C(F)(F)F)n1ccnc1		13.7 µM (active)
CC(C)[C@H](C(=O)O[C@H](C#N)c1cccc(Oc2ccccc2)c1)c1ccc(Cl)cc1	-18.8% (inactive)	
COc1cc(N)c(Cl)cc1C(=O)NC1CN2CCC1CC2 (stereo not given)	-0.338% (inactive)	
CC(c1ccc(O)cc1)c1ccc(O)cc1	0.404% (inactive)	
CN(C)[C@@H]1C(=O)C(C(N)=O)=C(O)[C@@]2(O)C(=O)C3=C(O)c4c(O)ccc(Cl)c4[C@@](C)(O)[C@H]3C[C@@H]12	-5.31% (inactive)	
CCN	4.55% [at 94.8 µM] (inactive)	
Oc1c(Br)c(Br)c(Br)c(Br)c1Br		24.5 µM (active)
CCCCN(CCCC)C(=S)[S-].CCCCN(CCCC)C(=S)[S-].[Zn+2]		19.3 µM (active)
COP(=O)(OC)SCn1c(=O)oc2cc(Cl)cnc21		48.6 µM (active)
O=C1c2ccccc2C(=O)C1C(=O)C(c1ccccc1)c1ccc(Cl)cc1 (stereo not given)		30.6 µM (active)
O=C(CBr)c1ccc(O)cc1	0.624% (inactive)	
O=CC(Br)(Br)Br		54.3 µM (active)
CC1(c2ccc(Oc3ccccc3)cc2)OC(=O)N(Nc2ccccc2)C1=O (stereo not given)		24.5 µM (active)
CCOC(=O)OC1=C(c2cc(C)ccc2C)C(=O)NC12CCC(OC)CC2 (stereo not given)	-25.6% (inactive)	
CC1(C)C(/C=C(\Cl)C(F)(F)F)C1C(=O)OC(C#N)c1cccc(Oc2ccccc2)c1 (stereo not given)	-15.8% [at 94.8 µM] (inactive)	

SMILES	viability change, negative = cytotoxic	Potency
CCOP(=O)(NC(C)C)Oc1ccc(SC)c(C)c1 (stereo not given)	16.5% (inactive)	
O=C(O)C1C2CCC(O2)C1C(=O)O (stereo not given)		inactive
O=c1[nH]c2ccccc2n1C1CCN(CCCC(c2ccc(F)cc2)c2ccc(F)cc2)CC1		24.3 µM (active) and 33.5 µM (active)
O=[N+]([O-])c1ccc2ccc3cccc4ccc1c2c34	-6.91% (inactive)	
C=CC(=O)OCC(COC(=O)C=C)(COC(=O)C=C)COC(=O)C=C		43.3 µM (active)
COc1ccc(OC)c(CC(C)N)c1 (stereo not given)	4.61% [at 94.8 µM] (inactive)	
CNC(C)Cc1ccc2c(c1)OCO2 (stereo not given)	-2.11% [at 94.8 µM] (inactive)	
C[C@]12CC[C@H]3[C@@H](CCC4=CC(=O)CC[C@@]43C)[C@@H]1CC[C@@H]2O	-1.88% (inactive)	
COc1cc(C=O)cc2c1[C@H](COC(N)=O)[C@]1(OC(C)=O)ON2C[C@H]2[C@@H]1N2C(C)=O		0.154 µM (active)
CCCCCCCCCBr	-1.1% [at 94.8 µM] (inactive)	
c1ccc2cc3c(cc2c1)-c1cccc2cccc-3c12	5.07% (inactive)	
COc1ccc(/C(=C/C(=O)N2CCOCC2)c2ccc(Cl)cc2)cc1OC	0.184% (inactive)	
Clc1ccc(C(c2ccccc2Cl)C(Cl)(Cl)Cl)cc1 (stereo not given)		61.5 µM (active)
CC(=O)/C=C/c1ccc2c(c1)OCO2	-0.636% [at 94.8 µM] (inactive)	
O=S(=O)(c1ccc(Cl)cc1)c1ccc(Cl)cc1	-24.3% [at 94.8 µM] (inactive)	
CC(=O)[O-].CC(=O)[O-].[Hg+2]		1.22 µM (active)
CC(=O)Nc1ccc2c(c1)Cc1ccccc1-2	-1.45% [at 94.8 µM] (inactive)	
C[C@@H]1O[C@@H](O[C@H]2C[C@@H](O)[C@]3(CO)[C@H]4[C@H](O)C[C@]5(C)[C@@H](C6=CC(=O)OC6)CC[C@]5(O)[C@@H]4CC[C@]3(O)C2)[C@H](O)[C@H](O)[C@H]1O		6.5 nM (active) and 133 nM (active)
N#CCCSCCC#N	0.661% (inactive)	
CC(C)Oc1cccc(NC(=O)c2ccccc2C(F)(F)F)c1	19.7% (inactive)	
